Shown are actives, neighbours in structure and some others; about 10% of the full set was active somewhere.
Pf growth 48h: Primary qHTS for delayed death inhibitors of the malarial parasite plastid, 48 hour incubation; P. falciparum luciferase growth in erythrocytes, 48 h; Potency, µM (highest dose often 28.7 µM), actives largely listed as inhibitors; hit rate 5.9% among 310,000
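First compound was added to culture medium, then infected red cells at 0.1% parasitemia and 2% hematocrit (final). After incubation at 37 C under 5% CO2, luciferase detection reagent was dispensed and light output recorded.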
Pf growth 96h: Primary qHTS for delayed death inhibitors of the malarial parasite plastid, 96 hour incubation; P. falciparum luciferase reporter growth, 96 h; Potency, µM (titrated, usually from 28.7 µM), actives largely listed as inhibitors; hit rate 6.9% among 320,000; AID 504834, 2011
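Two-generation exposure (96 h) targets delayed-death phenotype. Reporter parasites carrying integrated firefly luciferase, in red cells at 2% hematocrit and 0.05% parasitemia final, kept at 37 C, 5% CO2; luminescence loss indicates inhibition.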
NS1 function inh: qHTS Assay for Inhibitors of Influenza NS1 Protein Function; Potency, µM (titrated, usually from 46.1 µM); hit rate 0.4% among 270,000; calls by dose curve; further: actives are rising curves; nearly all actives have a fitted effect of over 50% in size
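Recovery from NS1-induced slow growth read by OD600 in budding yeast switched to galactose assay medium (pH 6.0, -URA) at 1:100 dilution. Compound 23 nl per well; the matching strain lacking NS1 serves as control.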
SARS PLpro yeast: qHTS of Yeast-based Assay for SARS-CoV PLP. S. cerevisiae expressing SARS-CoV PLpro, growth rescue. Potency, µM (top dose mostly 32.9 µM), most hits filed as activators. hit rate 0.19% among 330,000; calls by dose curve; further: nearly all actives have a fitted effect of over 55% in size
Numbers stand for hits; – = inactive; ? = inconclusive; · = not tested or not shown; [ ] = remark or other dose. Unless noted, the call rests on the fitted dose curve; in most records, active means well fitted inhibition curve with a large enough effect; inconclusive means small, poorly fitted or top-dose-only effect, or another doubt; inactive means no such curve, though single readings can be large or run the other way.

SMILES	Pf growth 48h	Pf growth 96h	NS1 function inh	SARS PLpro yeast
O=C(c1ccco1)N1CCN(CC(=O)N2c3ccccc3CCc3ccccc32)CC1	?	10µM	–	–
Cc1ccc(NC(=O)COc2ccc(Br)cc2CO)cc1S(=O)(=O)N1CCOCC1	·	·	·	–
Cc1cc(C)c(Cc2c(C)nc3c(C(=O)NCc4ccco4)cnn3c2C)c(C)c1	·	11.7µM	–	–
Cc1cccc(-n2c(SCC(=O)NCc3ccco3)nnc2-c2ccco2)c1	?	5.22µM	–	–
CCCCCCCCCC(=O)NC(CN1CCOCC1)[C@H](O)c1ccccc1 (some centres not stated)	·	·	–	·
NC(=O)NOCc1ccc(Cl)cc1Cl	–	–	–	–
CCCC(=O)O[C@]1(C(=O)CCl)[C@@H](C)C[C@H]2[C@@H]3CCC4=CC(=O)C=C[C@]4(C)[C@@]3(F)C(=O)C[C@@]21C	1.7µM	1.3µM	?	–
CC1=C(C#N)C(c2cn(-c3ccccc3)nc2-c2cccs2)C(C#N)=C(C)N1	1.7µM	–	–	–
CNC(=S)N(CCc1ccc(OC)c(OC)c1)C1CC(=O)N(c2ccccc2)C1=O (configuration not stated)	?	–	–	–
CCOc1ccc(S(=O)(=O)N2CCC(C(=O)NCCc3ccc(S(N)(=O)=O)cc3)CC2)cc1	–	?	–	–
Cc1ccc(/C=N/Nc2ncnc3nc[nH]c23)cc1	–	–	–	–
COc1ccc(C2CC(c3cccs3)=NN2C(=O)CSc2nnnn2C)cc1OC (configuration not stated)	?	11.7µM	–	–
COCCNC(=O)C(c1ccc(C)cc1)N(C(=O)CCC(=O)Nc1ccccn1)c1ccc(F)cc1 (configuration not stated)	–	–	–	–
O=S(=O)(c1cccs1)N1CCN(c2ccnc3cc(Cl)ccc23)CC1	9.28µM	6.57µM	–	–
COc1ccc(-c2csc(N(CCc3ccc(OC)c(OC)c3)C(=O)COc3ccccc3)n2)cc1	10µM	–	?	–
COc1cc2c(cc1OC)C(c1cccs1)N(C(=S)NC(C)C)CC2 (configuration not stated)	2.62µM	?	·	–
Cc1ccc(CNC(=O)Cn2cnc(C(=O)Nc3ccc(C)c(C)c3)n2)o1	·	·	·	–
Cc1nnc(Nc2ccc(F)cc2)c2ccccc12	–	?	–	–
COc1ccc(Br)cc1/C=N/NC(=O)c1ccc(COc2ccc3c(c2)CCC3)o1	?	–	–	–
CCC(C(=O)Nc1sc(C(N)=O)c(C)c1C(=O)OC)c1ccccc1 (configuration not stated)	–	?	·	–
CC(C)(C)n1nnnc1C(c1ccc(C(F)(F)F)cc1)N(Cc1ccccc1)Cc1ccco1 (configuration not stated)	?	–	–	–
COc1cc(-c2nc(-c3ccc4c(c3)-c3ccccc3S4(=O)=O)c(-c3ccccc3)[nH]2)cc(OC)c1OC	1.9µM	–	–	–
CCCN(CCC)CCCNC(=S)Nc1ccc2nc(N3CCN(CC)CC3)cc(C)c2c1	4.1µM	–	–	–
O=C1N=C(N2CCCC2)S/C1=C\c1ccccc1	14.7µM	?	–	–
COc1ccccc1-n1c(SCC(N)=O)nnc1-c1ccccc1	–	1.7µM	–	–
SMILES	Pf growth 48h	Pf growth 96h	NS1 function inh	SARS PLpro yeast
Cc1cc(C)c(NC(=O)COC(=O)c2ccncc2)c(C)c1	·	·	·	–
COc1cc(OC)cc(C(=O)Nc2ccc3nc4n(c(=O)c3c2)CCCCC4)c1	–	13µM	–	–
CN(C(=O)COc1ccc2ccc(=O)oc2c1)C1CCS(=O)(=O)C1 (configuration not stated)	–	?	–	–
Cc1cc(C)c(S(=O)(=O)N2CCN(C(=O)c3ccc(-n4cncn4)c([N+](=O)[O-])c3)CC2)c(C)c1	?	?	·	–
O=C(CCn1nc(-c2ccc(Cl)cc2)c2ccccc2c1=O)NN1CCOCC1	?	?	–	–
N#Cc1ccc(CSc2ccc(S(=O)(=O)N3CCCCCC3)cn2)cc1	–	–	·	–
CC(Sc1ccc(Cl)cc1)C(=O)NCC(c1ccco1)N1CCCCC1 (configuration not stated)	?	?	·	–
CCN(Cc1ccc2c(c1)OCCO2)C(=O)CN1C(=O)NC2(CCc3ccccc32)C1=O (configuration not stated)	–	?	·	–
COc1ccc(Cc2nnc(Nc3ccc(C)cc3)o2)cc1OC	2.9µM	?	–	–
COCCN1CN=C(Nc2nc(C)c3ccc(C)cc3n2)NC1	2.08µM	–	–	–
COc1cc(OC)cc(C(=O)NC(C)CNc2ccc(Cl)cc2[N+](=O)[O-])c1 (configuration not stated)	–	–	–	–
C[C@H](CO)N1C[C@H](C)[C@@H](CN(C)Cc2ccncc2)Oc2c(NS(=O)(=O)c3cccs3)cccc2C1=O	·	·	·	–
CS(=O)(=O)N1CCN(c2ccccc2NC(=O)C(c2ccccc2)c2ccccc2)CC1	10µM	·	–	–
Cc1noc(C)c1COc1cccc(C(=O)Nc2ccc(OCc3ccccc3)cc2)c1	–	–	–	–
COc1ccc(N2CC(C(=O)Nc3ccccc3C(=O)NC3CC3)CC2=O)cc1 (configuration not stated)	–	–	–	–
Cc1cc(OC(C)C(=O)NCCCn2ccnc2)c2c(C)c(C)c(=O)oc2c1 (configuration not stated)	?	?	–	–
CCOc1ccc(NC(=O)CCC(=O)Oc2ccc(C)cc2)cc1	–	–	–	–
CC(C)Sc1ccc([N+](=O)[O-])cc1C(=O)Nc1ccncc1	?	1.2µM	–	–
Cc1ccc(S(=O)(=O)N(CC(=O)NC2CC2)c2ccc(C)c(Cl)c2)cc1	?	?	–	–
Cc1ccc(C)c(NC(=S)NC(NC(=O)Cc2cccc3ccccc23)C(Cl)(Cl)Cl)c1 (configuration not stated)	·	2.6µM	–	–
C=CCn1nc(-c2ccccc2)c(N2CCCCC2)cc1=O	?	?	·	–
CNc1c(NS(=O)(=O)c2ccc(CC(C)C)cc2)c(=O)oc2ccccc12	–	–	–	–
O=C(Nc1cccc(OCC(=O)N2CCOCC2)c1)c1cccc(Cl)c1	–	–	–	–
C/C(=N\NC(=O)c1ccco1)c1cccc2ccccc12	9.3µM	–	–	–
COc1cc([C@@H]2[C@H]3CNCC=C3C(C#N)=C(N)C2(C#N)C#N)ccc1OC(C)C	13µM	–	–	–
Cc1ccc(S(=O)(=O)N(C)S(=O)(=O)c2ccc(C#N)cc2)cc1	–	–	?	–
CCOC(=O)c1sc(NC(=O)CN2CCCC2)c(C(=O)OCC)c1C	–	–	–	·
COc1ccc(S(=O)(=O)N2CCCCCC2)cc1C(=O)Nc1ccccn1	–	?	–	–
COc1ccc(CCNC2CC(=O)N(CCc3ccc(OC)c(OC)c3)C2=O)cc1 (configuration not stated)	·	4.65µM	–	–
CCOc1ccc(N=C2C(=O)N(CN3CCOCC3)c3ccccc32)cc1	–	13.1µM	–	–

Source: PubChem (National Center for Advancing Translational Sciences (NCATS))
